# Test results reported in PubChem BioAssay (Tox21).
# Inconclusive results are not listed. Activity calls are given as the source filed them. Calls come from the whole dose curve.
# Assay: qHTS assay to identify small molecule antagonists of the estrogen receptor alpha (ER-alpha) signaling pathway using the BG1 cell line (AID 743080);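 note: BG1 cells stimulated with 17beta-estradiol alongside compound; nearly all actives have a fitted effect of over 25% in size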
# Details: BG1Luc4E2 ERE-luciferase antagonist mode, luminescence; series mostly up to 70.3 µM
# From the text: National Center for Advancing Translational Sciences [NCATS]
# NIH Chemical Genomics Center [NCGC]
# U.S. Environmental Protection Agency [EPA]
# National Institutes of Environmental Health Sciences [NIEHS]
# National Toxicology Program [NTP]
# U.S. Food and Drug Administration [FDA]
# Estrogen receptor (ER), a nuclear hormone receptor, plays an important role in development, metabolic homeostasis and reproduction. Endocrine disrupting chemicals (EDCs) and their interactions with steroid hormone receptors like ER causes disruption of normal endocrine function. Therefore, it is important to understand the effect of environmental chemicals on the ER signaling pathway. To identify ER antagonists, BG1-Luc-4E2 cell line (provided by Dr. Michael Denison from University of California) has been used to screen the Tox21 10K compound library. BG1Luc4E2 cell line endogenously expresses full-length ER-alpha and is stably transfected with a plasmid containing four estrogen responsive elements (ERE) upstream of a luciferase reporter gene.
# Tox21 Assay Protocol Summary:
# BG1-Luc-4E2 cells were cultured in phenol red free assay medium containing 10% charcoal stripped FBS for 5 days before the assay was performed. The cells were dispensed at 4,000 cells/4 uL of assay medium per well into white wall/solid-bottom 1536-well plates using a Multidrop Combi (ThermoFisher Scientific, Waltham, MA) dispenser. The assay plates were incubated at a 37C and 5% CO2 for 24 h, and then 23 nL of compounds dissolved in DMSO, positive controls or DMSO only was transferred to the assay plate using a Pintool station (Kalypsys, San Diego, CA), followed by addition of 1 uL of 17beta-estradiol in assay medium using a Flying Reagent Dispenser (Aurora Discovery, San Diego, CA). After the plates were incubated at 37 C and 5% CO2 for 21.5 h, 1 uL of CellTiter-Fluor reagent (Promega, Madison, WI) of measuring cytotoxicity was added using Flying Reagent Dispenser (FRD) to each well. The assay plates were incubated at 37 C and 5% CO2 for additional 30 min and the fluorescence intensity was quantified by a ViewLux plate reader (PerkinElmer, Shelton, CT). For measuring luciferase reporter gene activity, 4 uL of ONE-Glo reagent (Promega) was added to each plate using an FRD and luminescence was quantified by a ViewLux plate reader after 30 min incubation at room temperature.
row,SMILES,outcome
1,CNC(=O)Oc1ccc2c(c1)[C@]1(C)CCN(C)[C@@H]1N2C,inactive
2,CC(=O)c1ccc(O)cc1,inactive
3,Cc1ccc2ncccc2c1,inactive
4,CC(CCl)OP(=O)(OC(C)CCl)OC(C)CCl (stereo not given),inactive
5,CCNc1cccc(C)c1,inactive
6,CC(C)=CCl,inactive
7,O=C(O)c1ccccc1C(=O)O,inactive
8,O=C(O)Cn1c(=O)n(Cc2ccc(Br)cc2F)c(=O)c2ccc(Cl)cc21,inactive
9,O=C(OCC1CCC2OC2C1)C1CCC2OC2C1 (stereo not given),inactive
10,CCOCC(=O)O,inactive
11,CCO[Si](CCC#N)(OCC)OCC,inactive
12,Cc1ccc([N+](=O)[O-])cc1S(=O)(=O)O,inactive
13,CC(CCO)CC(C)(C)C (stereo not given),inactive
14,Brc1ccc(Br)c(Br)c1,inactive
15,CC(=O)OCCOC(C)=O,inactive
16,CCNC(=S)NCC,inactive
17,CCCCCCCCCCO,inactive
18,CC(=O)OCc1ccccc1,inactive
19,CSc1ccc(Cl)cc1,inactive
20,COc1ccc(C)cc1N,inactive

row,SMILES,outcome
1,O=C(O)c1ccc(C(=O)O)c(C(=O)O)c1,inactive
2,Nc1ccc(Cl)c(N)c1,inactive
3,OCc1ccccc1,inactive
4,COc1ccc(OC)cc1,inactive
5,COc1ccc(N)c(C)c1,inactive
6,CCCCCCCC=O,inactive
7,CCCCCCC=O,inactive
8,CC(C)(C)c1cc(Cc2cc(C(C)(C)C)c(O)c(C(C)(C)C)c2)cc(C(C)(C)C)c1O,inactive
9,COc1ccc([N+](=O)[O-])cc1N,inactive
10,CC(=O)OCc1ccco1,inactive
11,CCCCCCO,inactive
12,CN(C)c1ccc(O)c2c1C[C@H]1C[C@H]3[C@H](N(C)C)C(=O)C(C(N)=O)=C(O)[C@@]3(O)C(=O)C1=C2O,inactive
13,C[Si]1(C)O[Si](C)(C)O[Si](C)(C)O[Si](C)(C)O1,inactive
14,C=CCCCCCCCCC(=O)O,inactive
15,O=C(O)c1ccc(S(=O)(=O)N(Cl)Cl)cc1,inactive
16,Cc1ccc(C(C)C)c(O)c1,inactive
17,CCCCCCCCCCCC(=O)OC,inactive
18,NCCN1CCNCC1,inactive
19,c1ccc2c(c1)Cc1ccccc1-2,inactive
20,CC(C)(Oc1ccc(CCNC(=O)c2ccc(Cl)cc2)cc1)C(=O)O,inactive
